# Results as given in PubChem BioAssay.
# Calls of active or inactive are those of the source.
# Key:
# [1] = E. coli DRC41 culture turbidity changes, primary screen, E. coli filamentation inducer project, strain DRC41, OD650, 48 h (AID 1152);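 further: E. coli MC1000 strain DRC41 lacking acrAB efflux pump and sulA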; conditions: E. coli DRC41 (acrAB sulA), higher = more signal, called active from +8 up or from −8 down
# [2] = small-molecule binders of probe aLefty1, primary screen, biochemical, small-molecule microarray, 635/667 nm fluorescence (AID 1153); conditions: higher = more signal;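 further: score merges spot fluorescence with signal-to-noise ratio from the scanned slide images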
# [3] = PSAC antagonists in infected red cells, primary screen, cell-based, P. falciparum Indochina, OD700, 1 h (AID 1154); conditions: P. falciparum Indochina infected RBC osmotic lysis, higher = more signal, called active from +8 up or from −8 down
# [4] = PSAC antagonists in infected red cells, primary screen, cell-based, P. falciparum Indochina, OD700, 2 h (AID 1155);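 further: lysis reports solute entry through the parasite surface anion channel PSAC; channel blockers reduce lysis of infected cells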; conditions: P. falciparum Indochina infected erythrocytes, osmotic lysis OD700; higher = more signal, called active from +8 up or from −8 down
# [5] = osmotic lysis modulators in infected erythrocytes, primary screen, PSAC antagonist project, cell-based, P. falciparum Indochina, OD700, 3 h (AID 1156); conditions: higher = more signal, called active from +8 up or from −8 down
# [6] = PSAC antagonists in infected red cells, primary screen, cell-based, P. falciparum Indochina, OD700, 18 h (AID 1157); conditions: P. falciparum Indochina infected erythrocytes, osmotic lysis OD700, 18 h; higher = more signal, called active from +8 up or from −8 down
# [7] = modulators of S6 phosphorylation in cells, primary screen, cell-based, A549, cytoblot, luminescence, serum-stimulated (AID 1158); conditions: A549 phospho-S6 cytoblot, 5 h, higher = more signal;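 further: serum-stimulated A549 lung adenocarcinoma cells; signal is phosphorylated S6 detected by cytoblot immunostaining with HRP secondary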
# [8] = biological target: NADPH oxidase 2 (Homo sapiens) (UniProt P04839); assay: NOX2-dependent H2O2 signal modulators, primary screen, NOX inhibitor project, cell-based, HEK293-NOX2, PMA-stimulated, Amplex Red fluorescence (AID 1159); conditions: 45 min, higher = more signal, called active from +8 up or from −8 down; further: test concentration not given here
# [9] = biological target: NADPH oxidase 4 (Homo sapiens) (UniProt Q9NPH5); assay: NOX4-dependent H2O2 signal modulators, primary screen, NOX inhibitor project, cell-based, HEK293-NOX4, tetracycline-induced, Amplex Red fluorescence (AID 1160); conditions: 45 min, higher = more signal, called active from +8 up or from −8 down
# [10] = biological target: NADPH oxidase 5 (Homo sapiens) (UniProt Q96PH1); assay: NOX5-dependent H2O2 signal modulators, primary screen, NOX inhibitor project, cell-based, HEK293-NOX5, Amplex Red fluorescence (AID 1161); conditions: HEK293-NOX5, ionomycin, 45 min, higher = more signal
# [11] = A549 cell viability effects, profiling panel, calcein-AM fluorescence, 48 h, basal (AID 1162); conditions: higher = more signal; further: test concentration not given here
# [12] = adipocyte viability effects, profiling panel, cell-based, 3T3-L1 adipocytes, calcein-AM fluorescence, 48 h, basal (AID 1163); conditions: 3T3-L1 adipocytes viability, higher = more signal; further: test concentration not given here
# [13] = HepG2 cell viability effects, profiling panel, calcein-AM fluorescence, 48 h, basal (AID 1164); conditions: higher = more signal; further: test concentration not given here
# [14] = MM1S cell viability effects, profiling panel, calcein-AM fluorescence, 48 h, basal (AID 1165); conditions: higher = more signal;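 further: viability of MM1S multiple myeloma cells under basal unstimulated conditions; test concentration not given here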
# [15] = basal RPMI8226 viability, no added stimulus, profiling panel, cell-based, calcein-AM fluorescence, 48 h, PK04 Diversity Set (AID 1166); conditions: RPMI8226 myeloma viability, higher = more signal;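 further: cells grown under basal conditions without added stimulus; test concentration not given here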
# [16] = basal HepG2 mitochondrial membrane potential changes, profiling panel, cell-based, JC-1 fluorescence, 24 h, 100 nL compound (AID 1167); conditions: higher = more signal; further: test concentration not given here
# [17] = basal 3T3-L1 adipocyte mitochondrial potential changes, profiling panel, cell-based, JC-1 fluorescence, 3T3-L1 adipocytes, 24 h, 100 nL compound (AID 1168); conditions: JC-1 mitochondrial fluorescence, higher = more signal, called active from +8 up or from −8 down; further: test concentration not given here
# [18] = basal RPMI8226 mitochondrial membrane potential changes, profiling panel, cell-based, JC-1 fluorescence, 24 h, 100 nL compound (AID 1169); conditions: RPMI8226 myeloma, JC-1 mitochondrial potential fluorescence, higher = more signal; further: test concentration not given here
# [19] = basal MM1S mitochondrial membrane potential changes, profiling panel, cell-based, JC-1 fluorescence, 24 h, 100 nL compound (AID 1170); conditions: higher = more signal; further: test concentration not given here
# [20] = A549 lung cancer cell viability effects, profiling panel, resazurin fluorescence, 24 h, PK04 Diversity Set (AID 1171); conditions: higher = more signal, called active from +8 up or from −8 down; further: test concentration not given here
# Chain of NADPH oxidase 5 (Homo sapiens) (Q96PH1 whole entry, looked up): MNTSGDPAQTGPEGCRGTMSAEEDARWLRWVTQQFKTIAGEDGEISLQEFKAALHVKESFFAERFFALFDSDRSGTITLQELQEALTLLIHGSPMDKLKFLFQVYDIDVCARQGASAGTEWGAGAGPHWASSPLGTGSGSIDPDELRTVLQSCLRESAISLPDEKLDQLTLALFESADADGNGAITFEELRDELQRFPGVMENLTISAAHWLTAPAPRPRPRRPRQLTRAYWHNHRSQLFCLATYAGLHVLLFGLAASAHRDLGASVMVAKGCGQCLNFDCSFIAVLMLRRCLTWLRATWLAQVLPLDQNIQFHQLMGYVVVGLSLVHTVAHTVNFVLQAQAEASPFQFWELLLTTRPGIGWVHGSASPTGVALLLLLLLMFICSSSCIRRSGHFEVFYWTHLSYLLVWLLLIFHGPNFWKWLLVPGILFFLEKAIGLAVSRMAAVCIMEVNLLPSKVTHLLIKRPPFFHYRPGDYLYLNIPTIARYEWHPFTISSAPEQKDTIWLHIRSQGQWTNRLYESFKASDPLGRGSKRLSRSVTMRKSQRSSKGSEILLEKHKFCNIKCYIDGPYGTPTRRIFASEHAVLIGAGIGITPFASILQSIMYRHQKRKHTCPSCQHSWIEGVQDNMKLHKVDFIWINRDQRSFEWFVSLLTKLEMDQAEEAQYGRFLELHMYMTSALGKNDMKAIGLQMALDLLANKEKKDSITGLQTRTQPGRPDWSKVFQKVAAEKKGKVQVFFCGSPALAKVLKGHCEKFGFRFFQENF
# Chain of NADPH oxidase 2 (Homo sapiens) (P04839 whole entry, looked up): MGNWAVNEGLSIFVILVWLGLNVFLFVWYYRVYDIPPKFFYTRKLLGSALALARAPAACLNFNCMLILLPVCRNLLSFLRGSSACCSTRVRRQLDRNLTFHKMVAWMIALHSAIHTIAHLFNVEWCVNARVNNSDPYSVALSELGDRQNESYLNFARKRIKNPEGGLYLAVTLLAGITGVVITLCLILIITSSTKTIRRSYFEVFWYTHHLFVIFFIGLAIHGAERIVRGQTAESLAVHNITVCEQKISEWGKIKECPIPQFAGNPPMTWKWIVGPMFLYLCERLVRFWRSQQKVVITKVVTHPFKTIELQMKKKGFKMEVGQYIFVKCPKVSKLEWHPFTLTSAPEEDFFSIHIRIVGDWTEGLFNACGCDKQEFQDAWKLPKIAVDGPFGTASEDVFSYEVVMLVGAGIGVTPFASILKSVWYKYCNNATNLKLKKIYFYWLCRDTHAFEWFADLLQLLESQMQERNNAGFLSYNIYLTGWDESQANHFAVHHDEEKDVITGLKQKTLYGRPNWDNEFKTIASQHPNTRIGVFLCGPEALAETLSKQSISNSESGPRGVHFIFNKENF
# Chain of NADPH oxidase 4 (Homo sapiens) (Q9NPH5 whole entry, looked up): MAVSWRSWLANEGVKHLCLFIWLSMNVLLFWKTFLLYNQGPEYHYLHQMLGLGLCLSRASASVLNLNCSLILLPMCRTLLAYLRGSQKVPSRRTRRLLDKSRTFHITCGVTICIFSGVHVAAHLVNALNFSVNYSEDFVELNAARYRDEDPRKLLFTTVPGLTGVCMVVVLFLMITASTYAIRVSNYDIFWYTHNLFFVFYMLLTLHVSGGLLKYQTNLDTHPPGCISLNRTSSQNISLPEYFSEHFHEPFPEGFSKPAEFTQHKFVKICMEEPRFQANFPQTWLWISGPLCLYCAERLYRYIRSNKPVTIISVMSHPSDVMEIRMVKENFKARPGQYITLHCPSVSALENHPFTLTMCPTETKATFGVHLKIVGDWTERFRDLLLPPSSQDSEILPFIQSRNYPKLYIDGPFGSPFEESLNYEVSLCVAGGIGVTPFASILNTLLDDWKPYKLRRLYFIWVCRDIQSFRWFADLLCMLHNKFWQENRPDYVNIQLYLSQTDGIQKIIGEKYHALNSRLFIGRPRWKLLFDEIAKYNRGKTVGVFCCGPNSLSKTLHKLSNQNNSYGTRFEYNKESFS
Structure (SMILES),z-score [1],composite z-score [2],z-score [3],z-score [4],z-score [5],z-score [6],z-score [7],z-score [8],z-score [9],z-score [10],z-score [11],z-score [12],z-score [13],z-score [14],z-score [15],z-score [16],z-score [17],z-score [18],z-score [19],z-score [20]
C=CCC(OC(C)=O)[C@@H]1[C@@H](N(Cc2cc3ccccc3o2)C(=O)Cc2ccc(OC)cc2)c2cc(OCCCO)ccc2N1C(=O)Cc1ccc2ccccc2c1 (stereo not given in full),-0.476 (inactive),0.152,2.63 (inactive),-0.005 (inactive),1.35 (inactive),0.308 (inactive),0.638,-0.282 (inactive),-0.427 (inactive),1.21,0.583,0.592,-0.118,0.0786,-0.929,2.27,-0.315 (inactive),0.00245,-0.692,-1.16 (inactive)
C=CC[C@]1(C(=O)N(C)C)COC(c2ccc(OCCCO)cc2)=N1,-2.4 (inactive),0.0087,8.04 (active),0.627 (inactive),2.32 (inactive),0.0256 (inactive),0.116,-0.898 (inactive),-0.581 (inactive),-2.06,0.345,0.911,-0.8,-0.424,0.304,-1.26,-0.133 (inactive),-0.676,1.23,-0.497 (inactive)
CC(C)C(=C=CC[C@@H](O)c1ccc(OCCO)cc1)CCO,1.7 (inactive),-0.0054,2.86 (inactive),-0.421 (inactive),-0.143 (inactive),-1.58 (inactive),1.42,-1.47 (inactive),-0.462 (inactive),-0.971,-0.45,0.721,-0.164,0.626,0.991,0.871,0.437 (inactive),-0.21,-1.11,1.22 (inactive)
C[N+](C)(C)CCCC[C@@H]1NC(=O)[C@H]2C[C@@H](C(=O)NCCCCCNC(=O)CS)[C@@H](c3ccc(O)cc3)N2C1=O,1.65 (inactive),-0.0162,0.105 (inactive),-0.38 (inactive),-0.364 (inactive),-2.52 (inactive),1.46,0.236 (inactive),0.335 (inactive),1.52,0.809,-0.464,0.664,0.949,-1.51,1.45,-0.0341 (inactive),0.287,-0.013,-0.567 (inactive)
C[C@H]1C2[C@H](Cc3ccccc3)NC(=O)[C@]23C(=O)NCC(=O)N2CCC[C@H]2C(=O)NC/C=C\C/C=C/C3[C@@H]2O[C@]12C (stereo not given in full),0.822 (inactive),-0.193,-0.0865 (inactive),-0.387 (inactive),-0.62 (inactive),-0.113 (inactive),0.255,0.212 (inactive),1.07 (inactive),0.649,0.379,0.491,0.409,0.163,-0.547,-0.324,0.0628 (inactive),-1.03,0.227,0.87 (inactive)
